# In the supplement of paper PMC12282887:
# ± gives the standard deviation of the averaged measurements.
# Tests used:
# Assay in all cases: promoter activity interaction Z-score (Lux/OD deviation from empty-vector control); higher = stronger promoter induction by the compound
# [1] = tested on: E. coli BW25113 acrABp lux reporter
# Summary of the method: (§1)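 E. coli BW25113, as wild type or one of three single-gene deletion strains, carried low-copy luxCDABE promoter reporters and grew in 40 µl LB Lennox in 384-well plates at 37°C, with OD600 and luminescence read every 30 min for 12 h. Each compound was run at four 1:2 dilutions in biological duplicates, integration spanned 0–8 h for wild type and 1–9 h for deletion strains, and wells under 10% of the median growth value were dropped. The score is the Z-transformed residual of growth-normalised luminescence fitted against a control.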
# [2] = tested on: E. coli BW25113 micFp lux reporter
# Summary of the method: as §1
# [3] = tested on: E. coli BW25113 ompFp lux reporter
# Summary of the method: as §1
# [4] = tested on: E. coli BW25113 robp lux reporter
# Summary of the method: as §1
# [5] = tested on: E. coli BW25113 soxSp lux reporter
# Summary of the method: as §1
# [6] = tested on: E. coli BW25113 tolCp lux reporter
# Summary of the method: as §1
# [7] = 23.5 µg/ml, genetic background: wild type
# [8] = 23.5 µg/ml, genetic background: ΔmarA
# [9] = 23.5 µg/ml, genetic background: Δrob
# [10] = 23.5 µg/ml, genetic background: ΔsoxS
# [11] = 47.1 µg/ml, genetic background: wild type
# [12] = 47.1 µg/ml, genetic background: ΔmarA
# [13] = 47.1 µg/ml, genetic background: Δrob
# [14] = 47.1 µg/ml, genetic background: ΔsoxS
# [15] = 94.1 µg/ml, genetic background: wild type
# [16] = 94.1 µg/ml, genetic background: ΔmarA
# [17] = 94.1 µg/ml, genetic background: Δrob
# [18] = 94.1 µg/ml, genetic background: ΔsoxS
# [19] = 188.3 µg/ml, genetic background: wild type
# [20] = 188.3 µg/ml, genetic background: ΔmarA
# [21] = 188.3 µg/ml, genetic background: Δrob
# [22] = 188.3 µg/ml, genetic background: ΔsoxS
compound,measurement,setting,value
C[C@H](CCC(=O)O)[C@H]1CC[C@H]2[C@@H]3CC[C@@H]4C[C@H](O)CC[C@]4(C)[C@H]3CC[C@]12C [Lithocholic acid],promoter activity interaction Z-score,[1]; [7],0.128 ± 0.083
same,promoter activity interaction Z-score,[1]; [8],1.34 ± 2.3
same,promoter activity interaction Z-score,[1]; [9],0.0671 ± 0.095
same,promoter activity interaction Z-score,[1]; [10],-0.142 ± 0.031
same,promoter activity interaction Z-score,[1]; [11],0.171 ± 0.17
same,promoter activity interaction Z-score,[1]; [12],0.66 ± 0.77
same,promoter activity interaction Z-score,[1]; [13],0.304 ± 0.021
same,promoter activity interaction Z-score,[1]; [14],-0.0227 ± 0.072
same,promoter activity interaction Z-score,[1]; [15],-0.00199 ± 0.34
same,promoter activity interaction Z-score,[1]; [16],0.576 ± 0.88
same,promoter activity interaction Z-score,[1]; [17],-0.304 ± 0.19
same,promoter activity interaction Z-score,[1]; [18],-0.652 ± 0.55
same,promoter activity interaction Z-score,[1]; [19],-0.12 ± 0.18
same,promoter activity interaction Z-score,[1]; [20],0.897 ± 2.2
same,promoter activity interaction Z-score,[1]; [21],-0.207 ± 0.095
same,promoter activity interaction Z-score,[1]; [22],-0.566 ± 1.5
same,promoter activity interaction Z-score,[2]; [7],-0.113 ± 0.26
same,promoter activity interaction Z-score,[2]; [8],0.16 ± 0.35
same,promoter activity interaction Z-score,[2]; [9],0.238 ± 0.17
same,promoter activity interaction Z-score,[2]; [10],-0.193 ± 0.12
same,promoter activity interaction Z-score,[2]; [11],0.314 ± 0.66
same,promoter activity interaction Z-score,[2]; [12],0.226 ± 0.41
same,promoter activity interaction Z-score,[2]; [13],0.0535 ± 0.017
same,promoter activity interaction Z-score,[2]; [14],0.243 ± 0.36
same,promoter activity interaction Z-score,[2]; [15],0.275 ± 0.18
same,promoter activity interaction Z-score,[2]; [16],0.187 ± 0.33
same,promoter activity interaction Z-score,[2]; [17],0.0887 ± 0.27
same,promoter activity interaction Z-score,[2]; [18],-0.363 ± 0.17
same,promoter activity interaction Z-score,[2]; [19],-0.215 ± 0.76
same,promoter activity interaction Z-score,[2]; [20],0.379 ± 0.47
same,promoter activity interaction Z-score,[2]; [21],-0.0294 ± 0.12
same,promoter activity interaction Z-score,[2]; [22],-0.253 ± 0.14
same,promoter activity interaction Z-score,[3]; [7],-0.331 ± 0.28
same,promoter activity interaction Z-score,[3]; [8],0.388 ± 0.35
same,promoter activity interaction Z-score,[3]; [9],0.233 ± 0.41
same,promoter activity interaction Z-score,[3]; [10],-0.266 ± 0.66
same,promoter activity interaction Z-score,[3]; [11],-0.361 ± 0.42
same,promoter activity interaction Z-score,[3]; [12],-0.326 ± 0.22
same,promoter activity interaction Z-score,[3]; [13],0.512 ± 0.58
same,promoter activity interaction Z-score,[3]; [14],0.0216 ± 0.97
same,promoter activity interaction Z-score,[3]; [15],-1.02 ± 0.35
same,promoter activity interaction Z-score,[3]; [16],-0.0279 ± 0.11
same,promoter activity interaction Z-score,[3]; [17],-0.2 ± 0.59
same,promoter activity interaction Z-score,[3]; [18],-1.15 ± 0.78
same,promoter activity interaction Z-score,[3]; [19],-0.885 ± 0.27
same,promoter activity interaction Z-score,[3]; [20],-0.942 ± 0.53
same,promoter activity interaction Z-score,[3]; [21],-0.571 ± 0.34
same,promoter activity interaction Z-score,[3]; [22],-0.828 ± 0.72
same,promoter activity interaction Z-score,[4]; [7],0.566 ± 0.055
same,promoter activity interaction Z-score,[4]; [8],1.44 ± 0.64
same,promoter activity interaction Z-score,[4]; [9],0.487 ± 0.029
same,promoter activity interaction Z-score,[4]; [10],0.99 ± 0.62
same,promoter activity interaction Z-score,[4]; [11],-0.0796 ± 0.041
same,promoter activity interaction Z-score,[4]; [12],0.19 ± 0.14
same,promoter activity interaction Z-score,[4]; [13],0.443 ± 0.039
same,promoter activity interaction Z-score,[4]; [14],1.04 ± 0.47
same,promoter activity interaction Z-score,[4]; [15],-0.0166 ± 0.45
same,promoter activity interaction Z-score,[4]; [16],1.08 ± 0.44
same,promoter activity interaction Z-score,[4]; [17],0.223 ± 0.44
same,promoter activity interaction Z-score,[4]; [18],0.195 ± 0.21
same,promoter activity interaction Z-score,[4]; [19],-0.492 ± 1.1
same,promoter activity interaction Z-score,[4]; [20],0.59 ± 0.34
same,promoter activity interaction Z-score,[4]; [21],0.0946 ± 0.17
same,promoter activity interaction Z-score,[4]; [22],0.391 ± 0.17
same,promoter activity interaction Z-score,[5]; [7],0.313 ± 0.3
same,promoter activity interaction Z-score,[5]; [8],-0.0502 ± 0.087
same,promoter activity interaction Z-score,[5]; [9],0.0422 ± 0.029
same,promoter activity interaction Z-score,[5]; [10],0.057 ± 0.13
same,promoter activity interaction Z-score,[5]; [11],-0.126 ± 0.1
same,promoter activity interaction Z-score,[5]; [12],-0.195 ± 0.067
same,promoter activity interaction Z-score,[5]; [13],0.0214 ± 0.095
same,promoter activity interaction Z-score,[5]; [14],-0.0763 ± 0.36
same,promoter activity interaction Z-score,[5]; [15],-0.137 ± 0.33
same,promoter activity interaction Z-score,[5]; [16],-0.217 ± 0.014
same,promoter activity interaction Z-score,[5]; [17],-0.165 ± 0.32
same,promoter activity interaction Z-score,[5]; [18],-0.531 ± 0.61
same,promoter activity interaction Z-score,[5]; [19],-0.578 ± 0.011
same,promoter activity interaction Z-score,[5]; [20],-0.284 ± 0.089
same,promoter activity interaction Z-score,[5]; [21],-0.408 ± 0.33
same,promoter activity interaction Z-score,[5]; [22],-0.418 ± 0.97
same,promoter activity interaction Z-score,[6]; [7],0.238 ± 0.82
same,promoter activity interaction Z-score,[6]; [8],1.52 ± 0.56
same,promoter activity interaction Z-score,[6]; [9],0.914 ± 0.84
same,promoter activity interaction Z-score,[6]; [10],0.608 ± 1.3
same,promoter activity interaction Z-score,[6]; [11],-0.0238 ± 0.039
same,promoter activity interaction Z-score,[6]; [12],0.952 ± 0.099
same,promoter activity interaction Z-score,[6]; [13],1.24 ± 0.98
same,promoter activity interaction Z-score,[6]; [14],1.3 ± 0.12
same,promoter activity interaction Z-score,[6]; [15],0.429 ± 0.87
same,promoter activity interaction Z-score,[6]; [16],1.04 ± 0.5
same,promoter activity interaction Z-score,[6]; [17],0.552 ± 0.78
same,promoter activity interaction Z-score,[6]; [18],0.284 ± 0.072
same,promoter activity interaction Z-score,[6]; [19],0.995 ± 0.41
same,promoter activity interaction Z-score,[6]; [20],0.554 ± 0.33
same,promoter activity interaction Z-score,[6]; [21],0.54 ± 0.74
same,promoter activity interaction Z-score,[6]; [22],0.774 ± 1.2
